Data as given in the supplement of paper PMC6555819.

How the values were obtained:
Assay in all cases: PBM binding z-score (relative to random genomic background probes); higher = stronger binding; sequences stand for … in GC…GCGATTGACAGCGTAGAATGAAGG
[1] = test system: FXR:RXRa (NR concentration 270 nM, RXRa partner concentration 90 nM)
Procedure, shortened: (§1)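 Probes were double-stranded and carried 34-nt variable regions with direct-repeat seeds, single-nucleotide variants, half-site ablations and random human genomic background sequences, printed on custom Agilent 4×180K protein-binding microarrays. Arrays were incubated 1 h with ligand-free nuclear receptor dimers in PBS pH 7.4, 2% milk, 0.02% Triton X-100, 1 mM DTT, 0.2 mg/mL BSA and 0.4 mg/ml salmon testes DNA. Antibodies against each partner (one per run) detected binding, and scanned fluorescence was regression-normalized. Binding z-scores use the random background probes as reference.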

[2] = test system: LXRa:RXRa (NR concentration 270 nM, RXRa partner concentration 90 nM)
Procedure, shortened: as §1

[3] = test system: LXRa homodimer (NR concentration 270 nM)
Procedure, shortened: as §1

[4] = test system: LXRb:RXRa (NR concentration 270 nM, RXRa partner concentration 90 nM)
Procedure, shortened: as §1

[5] = test system: LXRb homodimer (NR concentration 270 nM)
Procedure, shortened: as §1

[6] = test system: PPARa:RXRa (NR concentration 270 nM, RXRa partner concentration 90 nM)
Procedure, shortened: as §1

[7] = test system: PPARg:RXRa (NR concentration 180 nM, RXRa partner concentration 90 nM)
Procedure, shortened: as §1

[8] = test system: PPARg:RXRa 270nM:90nM, anti-RXR (NR concentration 270 nM, RXRa partner concentration 90 nM)
Procedure, shortened: as §1

[9] = test system: PPARg:RXRa 30nM:10nM, anti-RXR (NR concentration 30 nM, RXRa partner concentration 10 nM)
Procedure, shortened: as §1

[10] = test system: PPARg:RXRa 90nM:30nM, anti-RXR (NR concentration 90 nM, RXRa partner concentration 30 nM)
Procedure, shortened: as §1

[11] = test system: PPARg:RXRa DBDmut IVT, anti-RXR (DBD mutation: RXRa K156A/R161A, NR concentration 270 nM, RXRa partner concentration 90 nM)
Procedure, shortened: as §1

[12] = test system: PPARg:RXRa IVT, anti-PPARg (NR concentration 270 nM, RXRa partner concentration 90 nM)
Procedure, shortened: as §1

[13] = test system: PPARg DBDmut:RXRa IVT, anti-PPARg (DBD mutation: PPARg1 K132A/R137A, NR concentration 270 nM, RXRa partner concentration 90 nM)
Procedure, shortened: as §1

[14] = test system: PPARg DBDmut IVT, anti-PPARg (DBD mutation: PPARg1 K132A/R137A, NR concentration 270 nM)
Procedure, shortened: as §1

[15] = test system: PPARg homodimer (NR concentration 180 nM)
Procedure, shortened: as §1

[16] = test system: PXR:RXRa (NR concentration 270 nM, RXRa partner concentration 90 nM)
Procedure, shortened: as §1

[17] = test system: PXR homodimer (NR concentration 270 nM)
Procedure, shortened: as §1

[18] = test system: RARa:RXR (NR concentration 270 nM, RXRa partner concentration 90 nM)
Procedure, shortened: as §1

[19] = test system: RARa homodimer (NR concentration 270 nM)
Procedure, shortened: as §1

[20] = test system: RARb:RXRa (NR concentration 270 nM, RXRa partner concentration 90 nM)
Procedure, shortened: as §1

Sequence | PBM binding z-score [1] | PBM binding z-score [2] | PBM binding z-score [3] | PBM binding z-score [4] | PBM binding z-score [5] | PBM binding z-score [6] | PBM binding z-score [7] | PBM binding z-score [8] | PBM binding z-score [9] | PBM binding z-score [10] | PBM binding z-score [11] | PBM binding z-score [12] | PBM binding z-score [13] | PBM binding z-score [14] | PBM binding z-score [15] | PBM binding z-score [16] | PBM binding z-score [17] | PBM binding z-score [18] | PBM binding z-score [19] | PBM binding z-score [20]
AGAACGAGTGCACGCTGAGTTGATAGCAGAGTAG | -0.478 | -0.297 | -0.632 | -0.327 | -1.13 | 0.0263 | 0.542 | -0.2 | -0.197 | -0.307 | -0.434 | 0.0753 | 0.194 | -0.145 | -0.176 | 0.739 | 0.603 | -0.0592 | -0.662 | 0.298
CACGAAAGGTCGTGCTCAGGTGAGTATACCAAAC | 5.58 | 4.3 | 0.166 | 3.44 | 0.848 | 4.88 | 3.14 | 3.97 | 1.14 | 2.72 | 1.16 | 1.86 | 0.523 | 0.745 | 1.9 | 3.35 | 0.154 | 4.28 | -0.1 | 4.13
CGAACTAGGGCATTGACAGGACAGTGAATAGTAA | 0.151 | 0.0251 | 0.031 | -0.0451 | -0.654 | 2.23 | 3.32 | 2.68 | 0.522 | 1.83 | 6.82 | 6.53 | 1.42 | 0.993 | 0.464 | -0.229 | -0.0482 | -0.297 | 0.262 | 1.14
TATACAGGGTCAAAGGCCAGAATACGAATGTCGA | 6.57 | 5.89 | 2.16 | 4.62 | 2.29 | 5.89 | 7.8 | 7.19 | 5.21 | 7.33 | 1.98 | 4.81 | 2.92 | 2.34 | 2.02 | 3.86 | 0.553 | 5.78 | 0.841 | 4.28
TAGCCTAGGTCATGGCCCAGTATACCACGCGAAC | 4.7 | 3.85 | 0.774 | 2.64 | -0.293 | 4.33 | 4.27 | 3.99 | 1.14 | 2.95 | 1.98 | 4.42 | 0.172 | -0.0252 | 3.1 | 1.91 | -0.224 | 3.53 | 0.397 | 4.01
CCTACTGGGCCAAAGGTCATTGTTTCCAATGCTC | 4.79 | 5.08 | 4.83 | 4.72 | 1.37 | 6.74 | 11.7 | 10.6 | 10.6 | 11.3 | 5.12 | 6.92 | 2.88 | 1.37 | 5.48 | 5.37 | 1.86 | 6.23 | 1.11 | 4.16
GCTAGCAGGCCATTTGGGTCACTCGATGACGGGC | -0.0398 | -0.0743 | -0.738 | -0.0448 | -0.791 | 1.25 | 0.641 | 0.713 | -0.472 | 0.633 | 2.18 | 2.18 | -0.31 | -1.28 | -0.101 | 0.388 | -0.29 | 0.794 | -0.742 | 1.39
TCTCGGAGGACACGAAGGTCAGTGCTTTCCAGAG | 1.02 | 1.19 | -0.141 | 0.731 | -0.921 | 1.59 | 0.156 | 1.49 | 2.2 | 1.94 | 1.42 | 1.08 | -0.7 | -0.641 | 0.926 | 1.54 | 0.566 | 1.52 | -0.39 | 3.29
TCTATTAGTTGAAGGGCCACCGACGAGTCCGTTT | 0.67 | 0.709 | 0.433 | 0.782 | 0.195 | 0.892 | 0.0935 | 2.33 | 3.78 | 3.03 | 2.33 | 0.338 | 0.273 | 0.346 | 1.31 | 0.576 | 0.557 | 0.817 | 1.15 | 1.07
CGTCTAAGGTCAATGCTAGGTCAGTGAAAGCATT | 7.02 | 5.82 | 2.56 | 4.58 | 1.34 | 5.36 | 4.53 | 5.68 | 1.9 | 4.12 | 3.81 | 4 | -0.172 | -0.413 | 4.57 | 4.95 | 1.41 | 6.06 | 0.698 | 5.35
CCGACTGGGGCAGAATGGTTACCATACCATCCGG | -0.449 | -0.782 | -0.449 | -0.838 | -1.2 | -0.355 | 0.778 | -0.289 | -0.329 | -0.35 | 1.42 | 0.943 | -0.354 | -1.29 | 0.0556 | -1.05 | -0.973 | -0.83 | -0.164 | 0.0446
TCGAGTAGGTTACCAATGGGGTATTCAGCTTTCT | 0.116 | 0.749 | -0.345 | 0.847 | -0.514 | 0.988 | 0.229 | 1.14 | 1.34 | 1.28 | 3.18 | 2.46 | -0.47 | -0.0236 | -0.0597 | 0.05 | -0.757 | 0.339 | -0.642 | 0.76
AGAATGAGGTTACCAAAAATCAGGGAAACGCTTG | 1.63 | 2.73 | -0.193 | 1.54 | -0.426 | 3.2 | 2.49 | 2.98 | 0.857 | 2.25 | 4.5 | 3.48 | 1.31 | 0.817 | 0.553 | 1.04 | -0.0178 | 1.76 | 0.389 | 2.08
GCTAGTTGGTCAGTAAAAGGTCACACAGCGGTCG | 3.2 | 4.47 | 4.65 | 4.17 | 0.715 | 4.62 | 2.84 | 4.58 | 2.15 | 4.37 | 1.19 | 2.6 | -0.374 | -0.109 | 8.6 | 5.42 | 1.17 | 6.43 | 4.55 | 4.32
